According to PubChem BioAssay:
Activity calls are given as the source filed them.

Legend:
[1] = system: PRMT1 (protein arginine N-methyltransferase 1); experiment: PRMT1 binders on small-molecule microarrays, primary screen, biochemical, small-molecule microarray, 635 nm fluorescence (AID 1088); details: small-molecule microarray binding, higher = more signal;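 note: binding of Prmt1 protein to compounds spotted on small-molecule microarray slides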
[2] = yeast growth modulation, basal conditions, primary screen, YJM789 clinical isolate, OD600, 24 h (AID 1089);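 note: growth of clinical yeast isolate S. cerevisiae YJM 789 seeded 1000 cells per well; test concentration not given here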; details: S. cerevisiae YJM789 growth, higher = more signal, called active from +8 up or from −8 down
[3] = fission yeast growth modulation, primary screen, strain 972, OD600, 24 h, no modulator (AID 1090);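 note: basal condition with compound alone and no growth modifier present; test concentration not given here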; details: S. pombe 972 growth, higher = more signal, called active from +8 up or from −8 down
[4] = S. cerevisiae growth modulation with rapamycin, primary screen, strain BY4716, OD600, 96 h (AID 1091); details: higher = more signal, called active from +8 up or from −8 down; note: test concentration not given here
[5] = target: Torsin-1A-interacting protein 2 (Homo sapiens) (UniProt Q8NFQ8); experiment: LULL1 binders on small-molecule microarray, primary screen, cell lysate, human LULL1 lysate, 635/667 nm fluorescence (AID 1092); details: hLULL1 lysate binding, 635 nm fluorescence, higher = more signal;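 note: probe is lysate of COS7 cells overexpressing human LULL1; score merges per-feature 667 nm fluorescence with signal-to-noise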
[6] = E. coli growth modulation, two-sided OD650, primary screen, E. coli filamentation project, strain DRC41, 24 h (AID 1093); details: OD650, 24 h, higher = more signal, called active from +8 up or from −8 down;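 note: MC1000 strain lacking acrAB efflux and sulA so SOS filamentation is blocked; test concentration not given here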
[7] = small-molecule microarray binders of probe aLefty2, primary screen, biochemical, biotinylated probe, 635/667 nm fluorescence (AID 1094); details: higher = more signal;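 note: score merges spot fluorescence near 667 nm with spot signal-to-noise ratio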
[8] = system: Noggin (protein binding on small-molecule microarray); experiment: Noggin binders on small-molecule microarray, primary screen, biochemical, 635/667 nm fluorescence (AID 1095); details: 635 nm fluorescence, higher = more signal;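 note: score merges 667 nm feature fluorescence with signal to noise over triplicate slides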
[9] = target: Neurogenic locus notch homolog protein 3 (Homo sapiens) (UniProt Q9UM47); experiment: NOTCH3 binders on small-molecule microarray, primary screen, biochemical, 635/667 nm fluorescence (AID 1096); details: NOTCH3 binding, 635 nm fluorescence, higher = more signal
[10] = small-molecule microarray binders of probe aEGFR, primary screen, biochemical, biotinylated probe, 635/667 nm fluorescence (AID 1097); details: higher = more signal;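 note: probe is a biotinylated anti-EGFR antibody binding compounds printed on slides; score combines fluorescence near 667 nm and signal to noise of each spot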
[11] = system: Plasmodium falciparum Sir2 (PF13_0152, Sir2A); experiment: pfSir2 binders on small-molecule microarrays, primary screen, biochemical, small-molecule microarray, 635 nm fluorescence (AID 1098); details: small-molecule microarray binding, fluorescence 635 nm; higher = more signal;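 note: score merges spot fluorescence intensity with its signal-to-noise ratio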
[12] = small-molecule microarray binders of probe aDKK1, primary screen, biochemical, biotinylated probe, 635/667 nm fluorescence (AID 1099); details: higher = more signal;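 note: score merges 667nm spot fluorescence with signal to noise across triplicate slides; reference of the scale not given here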
[13] = small-molecule microarray binders of probe aCHRDL2, primary screen, biochemical, biotinylated probe, 635/667 nm fluorescence (AID 1100); details: higher = more signal
[14] = splicing luciferase reporter signal modulators, primary screen, spliceosome inhibition project, cell-based, HEK293, splice +/- reporter (AID 1101); details: luminescence, 24 h, higher = more signal, called active from +8 up or from −8 down;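 note: HEK293 cells carrying a splicing-competent luciferase reporter gene; test concentration not given here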
[15] = target: Fibroblast growth factor 10 (Homo sapiens) (UniProt O15520); experiment: FGF10 binders on small-molecule microarrays, primary screen, biochemical, small-molecule microarray, 635 nm fluorescence (AID 1102); details: FGF10 binding, fluorescence 635 nm, higher = more signal
[16] = system: glycogen synthase kinase-3 (GSK3A per assay name; protocol says GSK3B); experiment: GSK3 binders on small-molecule microarrays, primary screen, biochemical, small-molecule microarray, 635 nm fluorescence, GSK3A (AID 1103); details: small-molecule microarray binding, fluorescence 635 nm; higher = more signal; note: the record names both GSK3A and GSK3B
[17] = target: Epidermal growth factor receptor (Homo sapiens) (UniProt P00533); experiment: EGFR binders on small-molecule microarrays, primary screen, biochemical, small-molecule microarray, 635 nm fluorescence (AID 1104); details: EGFR binding, higher = more signal;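 note: score merges 667 nm emission intensity with spot signal to noise over triplicate slides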
[18] = target: Follistatin-related protein 3 (Homo sapiens) (UniProt O95633); experiment: FSTL3 binders on small-molecule microarrays, primary screen, biochemical, small-molecule microarray, 635 nm fluorescence (AID 1105); details: FSTL3 binding, higher = more signal;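 note: score merges emission near 667 nm and signal to noise per printed spot across three slides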
[19] = target: Dickkopf-related protein 1 (Homo sapiens) (UniProt O94907); experiment: DKK1 binders on small-molecule microarrays, primary screen, biochemical, small-molecule microarray, 635 nm fluorescence scan (AID 1106); details: DKK1 binding, higher = more signal;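 note: score merges emission near 667 nm with signal to noise over three replicate slides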
[20] = system: Inhibin beta A chain (activin A); experiment: INHBA (activin A) binders on microarrays, primary screen, biochemical, small-molecule microarray, 635 nm fluorescence scan (AID 1107); details: small-molecule microarray binding, higher = more signal;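 note: mouse activin A protein probed at 4.33 µg/mL on printed slides; score merges bound-protein fluorescence near 667 nm with spot signal-to-noise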

Sequence of Epidermal growth factor receptor (Homo sapiens) (P00533 whole entry, looked up): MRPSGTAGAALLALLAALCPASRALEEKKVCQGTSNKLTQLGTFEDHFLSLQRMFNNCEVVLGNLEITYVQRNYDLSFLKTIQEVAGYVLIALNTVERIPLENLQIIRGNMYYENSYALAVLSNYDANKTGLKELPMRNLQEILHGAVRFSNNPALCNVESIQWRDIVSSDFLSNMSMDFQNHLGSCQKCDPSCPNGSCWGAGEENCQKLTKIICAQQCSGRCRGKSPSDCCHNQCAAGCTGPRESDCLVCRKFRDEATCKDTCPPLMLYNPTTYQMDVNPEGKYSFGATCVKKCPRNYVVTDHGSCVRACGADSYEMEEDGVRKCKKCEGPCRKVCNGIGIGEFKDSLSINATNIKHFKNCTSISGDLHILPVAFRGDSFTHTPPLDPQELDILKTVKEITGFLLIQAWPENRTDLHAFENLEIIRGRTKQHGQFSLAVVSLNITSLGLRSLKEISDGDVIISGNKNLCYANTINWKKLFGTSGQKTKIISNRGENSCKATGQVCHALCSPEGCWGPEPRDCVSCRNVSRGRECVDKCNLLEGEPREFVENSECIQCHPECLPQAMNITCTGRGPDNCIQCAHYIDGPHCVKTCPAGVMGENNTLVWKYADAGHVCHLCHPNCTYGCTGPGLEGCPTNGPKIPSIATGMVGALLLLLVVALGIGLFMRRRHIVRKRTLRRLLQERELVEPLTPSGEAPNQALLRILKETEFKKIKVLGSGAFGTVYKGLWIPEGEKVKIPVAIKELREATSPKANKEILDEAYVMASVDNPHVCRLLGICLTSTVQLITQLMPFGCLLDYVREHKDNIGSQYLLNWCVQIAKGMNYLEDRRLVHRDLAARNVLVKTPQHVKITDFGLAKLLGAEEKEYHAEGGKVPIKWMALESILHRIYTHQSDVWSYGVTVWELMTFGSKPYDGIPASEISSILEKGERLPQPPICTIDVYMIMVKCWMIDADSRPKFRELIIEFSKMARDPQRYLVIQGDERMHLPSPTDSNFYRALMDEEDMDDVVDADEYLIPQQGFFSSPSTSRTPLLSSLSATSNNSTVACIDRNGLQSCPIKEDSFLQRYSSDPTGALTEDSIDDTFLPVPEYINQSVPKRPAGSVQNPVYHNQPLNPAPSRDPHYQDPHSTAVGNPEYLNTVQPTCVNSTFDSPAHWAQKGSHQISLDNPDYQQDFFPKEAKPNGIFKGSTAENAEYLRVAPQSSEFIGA
Sequence of Dickkopf-related protein 1 (Homo sapiens) (O94907 whole entry, looked up): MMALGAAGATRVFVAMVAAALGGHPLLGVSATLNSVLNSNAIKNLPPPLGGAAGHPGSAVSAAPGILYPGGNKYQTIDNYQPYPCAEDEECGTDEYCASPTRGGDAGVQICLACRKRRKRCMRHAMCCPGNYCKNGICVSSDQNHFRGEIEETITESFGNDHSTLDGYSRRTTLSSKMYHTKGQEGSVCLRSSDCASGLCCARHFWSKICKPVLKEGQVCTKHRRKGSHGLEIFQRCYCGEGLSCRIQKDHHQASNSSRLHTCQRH
Sequence of Neurogenic locus notch homolog protein 3 (Homo sapiens) (Q9UM47 whole entry, looked up): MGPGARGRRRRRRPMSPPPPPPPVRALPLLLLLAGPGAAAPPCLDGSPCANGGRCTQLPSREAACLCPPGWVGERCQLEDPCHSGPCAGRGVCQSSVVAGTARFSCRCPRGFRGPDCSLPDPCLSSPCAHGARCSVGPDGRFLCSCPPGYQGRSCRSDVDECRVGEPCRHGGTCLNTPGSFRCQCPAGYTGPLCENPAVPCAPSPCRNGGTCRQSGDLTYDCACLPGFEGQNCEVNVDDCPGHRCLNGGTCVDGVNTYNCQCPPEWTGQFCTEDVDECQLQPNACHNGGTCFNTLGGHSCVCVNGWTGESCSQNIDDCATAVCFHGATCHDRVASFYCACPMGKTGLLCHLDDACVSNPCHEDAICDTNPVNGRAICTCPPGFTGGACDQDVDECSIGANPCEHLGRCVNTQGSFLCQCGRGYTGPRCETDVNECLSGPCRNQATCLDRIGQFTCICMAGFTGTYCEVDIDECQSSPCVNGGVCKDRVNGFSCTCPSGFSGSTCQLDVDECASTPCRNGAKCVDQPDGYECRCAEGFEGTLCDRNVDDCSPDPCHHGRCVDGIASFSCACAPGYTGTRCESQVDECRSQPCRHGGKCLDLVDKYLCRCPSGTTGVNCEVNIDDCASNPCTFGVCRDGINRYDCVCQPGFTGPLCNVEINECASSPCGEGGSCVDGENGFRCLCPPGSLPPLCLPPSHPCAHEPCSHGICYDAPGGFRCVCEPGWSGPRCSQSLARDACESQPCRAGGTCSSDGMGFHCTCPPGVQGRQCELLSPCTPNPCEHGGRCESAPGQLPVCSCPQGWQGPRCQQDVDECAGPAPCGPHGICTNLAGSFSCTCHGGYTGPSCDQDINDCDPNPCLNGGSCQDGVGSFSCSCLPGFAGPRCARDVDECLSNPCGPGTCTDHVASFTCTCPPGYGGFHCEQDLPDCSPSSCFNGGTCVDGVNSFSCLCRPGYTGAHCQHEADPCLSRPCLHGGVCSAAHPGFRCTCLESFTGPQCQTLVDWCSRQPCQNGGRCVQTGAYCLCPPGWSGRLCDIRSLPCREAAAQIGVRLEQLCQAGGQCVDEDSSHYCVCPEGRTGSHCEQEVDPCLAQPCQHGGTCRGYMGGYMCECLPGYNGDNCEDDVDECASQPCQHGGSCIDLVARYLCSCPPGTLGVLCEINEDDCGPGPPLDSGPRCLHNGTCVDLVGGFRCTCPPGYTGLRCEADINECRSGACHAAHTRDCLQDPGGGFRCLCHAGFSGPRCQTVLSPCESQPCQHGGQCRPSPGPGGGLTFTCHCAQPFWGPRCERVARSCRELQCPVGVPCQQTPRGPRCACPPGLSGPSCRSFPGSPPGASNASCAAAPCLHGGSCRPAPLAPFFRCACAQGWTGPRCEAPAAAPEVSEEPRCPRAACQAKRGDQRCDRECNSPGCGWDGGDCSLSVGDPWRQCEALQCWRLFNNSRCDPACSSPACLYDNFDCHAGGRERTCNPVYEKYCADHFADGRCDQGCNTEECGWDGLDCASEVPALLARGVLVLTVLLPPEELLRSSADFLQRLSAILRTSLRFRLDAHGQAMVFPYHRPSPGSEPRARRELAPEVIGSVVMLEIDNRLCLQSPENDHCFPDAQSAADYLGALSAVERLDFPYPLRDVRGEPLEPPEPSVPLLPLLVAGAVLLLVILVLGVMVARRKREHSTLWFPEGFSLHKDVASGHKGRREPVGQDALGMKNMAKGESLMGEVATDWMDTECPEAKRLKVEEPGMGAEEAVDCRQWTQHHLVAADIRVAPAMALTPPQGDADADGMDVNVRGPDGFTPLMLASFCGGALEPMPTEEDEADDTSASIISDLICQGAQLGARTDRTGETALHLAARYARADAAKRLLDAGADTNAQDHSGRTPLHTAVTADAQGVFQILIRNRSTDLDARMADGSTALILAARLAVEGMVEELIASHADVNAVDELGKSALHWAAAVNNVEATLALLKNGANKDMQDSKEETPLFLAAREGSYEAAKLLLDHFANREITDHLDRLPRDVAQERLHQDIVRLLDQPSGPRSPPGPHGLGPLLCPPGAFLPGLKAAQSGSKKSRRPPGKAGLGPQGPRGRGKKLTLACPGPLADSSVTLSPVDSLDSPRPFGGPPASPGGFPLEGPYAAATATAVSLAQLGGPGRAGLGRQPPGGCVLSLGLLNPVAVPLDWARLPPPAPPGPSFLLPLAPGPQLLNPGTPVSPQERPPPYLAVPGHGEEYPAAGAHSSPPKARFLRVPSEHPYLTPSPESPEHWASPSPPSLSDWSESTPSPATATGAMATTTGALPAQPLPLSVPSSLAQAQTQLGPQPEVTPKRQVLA
Sequence of Follistatin-related protein 3 (Homo sapiens) (O95633 whole entry, looked up): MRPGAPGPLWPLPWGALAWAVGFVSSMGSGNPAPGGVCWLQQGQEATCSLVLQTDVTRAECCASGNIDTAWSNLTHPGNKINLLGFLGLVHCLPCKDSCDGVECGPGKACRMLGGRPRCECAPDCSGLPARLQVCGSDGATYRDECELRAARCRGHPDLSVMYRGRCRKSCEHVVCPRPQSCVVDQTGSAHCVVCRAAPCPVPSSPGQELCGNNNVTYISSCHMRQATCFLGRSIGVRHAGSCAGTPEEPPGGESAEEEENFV
Sequence of Fibroblast growth factor 10 (Homo sapiens) (O15520 whole entry, looked up): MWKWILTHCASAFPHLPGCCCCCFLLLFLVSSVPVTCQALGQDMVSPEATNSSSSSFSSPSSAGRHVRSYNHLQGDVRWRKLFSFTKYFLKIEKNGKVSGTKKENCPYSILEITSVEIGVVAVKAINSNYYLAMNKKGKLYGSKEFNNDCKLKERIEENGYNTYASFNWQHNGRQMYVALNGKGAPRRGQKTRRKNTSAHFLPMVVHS
Sequence of Torsin-1A-interacting protein 2 (Homo sapiens) (Q8NFQ8 whole entry, looked up): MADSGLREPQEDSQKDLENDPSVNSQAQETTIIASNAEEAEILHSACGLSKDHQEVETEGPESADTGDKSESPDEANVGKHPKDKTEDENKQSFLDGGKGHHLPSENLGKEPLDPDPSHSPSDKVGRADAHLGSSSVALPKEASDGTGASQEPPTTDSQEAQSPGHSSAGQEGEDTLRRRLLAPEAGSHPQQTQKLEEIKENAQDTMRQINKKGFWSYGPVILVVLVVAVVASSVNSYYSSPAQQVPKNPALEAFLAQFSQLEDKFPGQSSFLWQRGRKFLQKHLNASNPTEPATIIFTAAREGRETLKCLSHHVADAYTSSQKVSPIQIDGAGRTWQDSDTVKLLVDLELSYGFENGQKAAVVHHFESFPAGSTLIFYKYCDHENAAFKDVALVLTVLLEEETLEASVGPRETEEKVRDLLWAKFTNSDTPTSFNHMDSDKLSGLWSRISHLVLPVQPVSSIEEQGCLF

SMILES: CC(C)(C)N1C(=O)[C@H]2[C@H]3[C@H](O)C=CC(=O)[C@@H]3CC[C@H]2C1=O
- composite z-score [1]: -0.832
- z-score [2]: 0.985 (inactive)
- z-score [3]: 0.632 (inactive)
- z-score [4]: 1.12 (inactive)
- composite z-score [5]: -0.117
- z-score [6]: 0.208 (inactive)
- composite z-score [7]: -0.0258
- composite z-score [8]: 0.891
- composite z-score [9]: 0.604
- composite z-score [10]: 0.0469
- composite z-score [11]: 0.294
- composite z-score [12]: -0.407
- composite z-score [13]: -0.428
- z-score [14]: -0.128 (inactive)
- composite z-score [15]: 0.429
- composite z-score [16]: 0.695
- composite z-score [17]: 0.437
- composite z-score [18]: 0.711
- composite z-score [19]: 0.715
- composite z-score [20]: -0.214

SMILES: CCCNC(=O)OC[C@H]1O[C@H](CCON=C(C)C)C=C[C@@H]1Oc1ccc(OC)cc1
- composite z-score [1]: 0.612
- z-score [2]: -0.578 (inactive)
- z-score [3]: -5.54 (inactive)
- z-score [4]: 0.0158 (inactive)
- composite z-score [5]: 0.876
- z-score [6]: 0.964 (inactive)
- composite z-score [7]: 0.0472
- composite z-score [8]: 0.422
- composite z-score [9]: -0.216
- composite z-score [10]: -0.0581
- composite z-score [11]: 0.415
- composite z-score [12]: 0.325
- composite z-score [13]: 0.707
- z-score [14]: -0.0557 (inactive)
- composite z-score [15]: 0.325
- composite z-score [16]: -0.515
- composite z-score [17]: -0.0864
- composite z-score [18]: -0.125
- composite z-score [19]: -0.288
- composite z-score [20]: 1.23

SMILES: CCOC(=O)[C@H](CC(C)C)NC(=O)CCC1CC(OC(=O)NCCc2ccc(F)cc2)CC2(CCCC(COC(=O)NCC3CCCCC3)O2)O1 (stereo not given in full)
- composite z-score [1]: 0.49
- z-score [2]: -0.808 (inactive)
- z-score [3]: 0.541 (inactive)
- z-score [4]: 1.23 (inactive)
- composite z-score [5]: 1.12
- z-score [6]: -0.61 (inactive)
- composite z-score [7]: -0.231
- composite z-score [8]: 0.266
- composite z-score [9]: 0.291
- composite z-score [10]: 0.0069
- composite z-score [11]: 0.0149
- composite z-score [12]: -0.227
- composite z-score [13]: -0.283
- z-score [14]: -0.152 (inactive)
- composite z-score [15]: 0.953
- composite z-score [16]: 0.293
- composite z-score [17]: 0.432
- composite z-score [18]: 0.8
- composite z-score [19]: 0.479
- composite z-score [20]: -0.174

SMILES: O=C1CCCC=C1C(O)CCOC(c1ccccc1)(c1ccccc1)c1ccccc1 (stereo not given)
- composite z-score [1]: -0.758
- z-score [2]: 0.162 (inactive)
- z-score [3]: -1.92 (inactive)
- z-score [4]: 1.55 (inactive)
- composite z-score [5]: -0.626
- z-score [6]: -0.0634 (inactive)
- composite z-score [7]: -0.186
- composite z-score [8]: 0.547
- composite z-score [9]: 0.103
- composite z-score [10]: -0.198
- composite z-score [11]: -0.0236
- composite z-score [12]: -0.231
- composite z-score [13]: -0.15
- z-score [14]: -0.0834 (inactive)
- composite z-score [15]: 0.0203
- composite z-score [16]: -0.388
- composite z-score [17]: -0.0225
- composite z-score [18]: -0.108
- composite z-score [19]: 0.335
- composite z-score [20]: 0.874

SMILES: O=C(NN=C1C[C@@H](O)[C@@H](O)[C@@H]2[C@@H]3C(=O)N(C[C@@H]4CCCO4)C(=O)[C@@H]3CC[C@H]12)OCc1ccccc1
- composite z-score [1]: -0.166
- z-score [2]: 0.387 (inactive)
- z-score [3]: 0.499 (inactive)
- z-score [4]: -0.186 (inactive)
- composite z-score [5]: 0.126
- z-score [6]: 0.52 (inactive)
- composite z-score [7]: 0.0061
- composite z-score [8]: -0.284
- composite z-score [9]: -0.696
- composite z-score [10]: -0.19
- composite z-score [11]: 0.278
- composite z-score [12]: 0.545
- composite z-score [13]: 0.768
- z-score [14]: 0.0311 (inactive)
- composite z-score [15]: -0.132
- composite z-score [16]: -0.658
- composite z-score [17]: -0.0485
- composite z-score [18]: -0.281
- composite z-score [19]: -0.575
- composite z-score [20]: 0.902

SMILES: C=CC[C@@H]1C=C[C@H](ON=C[C@@H](C)[C@H](OCc2ccccc2)C(C)C)[C@@H](CO)O1
- composite z-score [1]: 0.261
- z-score [2]: -1.46 (inactive)
- z-score [3]: -3.98 (inactive)
- z-score [4]: -0.515 (inactive)
- composite z-score [5]: 0.602
- z-score [6]: 0.15 (inactive)
- composite z-score [7]: -0.228
- composite z-score [8]: -0.244
- composite z-score [9]: -0.0585
- composite z-score [10]: -0.146
- composite z-score [11]: 1.07
- composite z-score [12]: -0.5
- composite z-score [13]: -0.353
- z-score [14]: 0.305 (inactive)
- composite z-score [15]: -0.483
- composite z-score [16]: -0.363
- composite z-score [17]: -0.852
- composite z-score [18]: -0.568
- composite z-score [19]: -0.189
- composite z-score [20]: -0.291

SMILES: COC(=O)CC=C[C@@H](C)[C@@H](C=NO[C@@H]1O[C@H](COC(C)=O)[C@@H](OC(C)=O)[C@H](OC(C)=O)[C@H]1OC(C)=O)OC
- composite z-score [1]: 1.18
- z-score [2]: 0.492 (inactive)
- z-score [3]: 0.146 (inactive)
- z-score [4]: 0.119 (inactive)
- composite z-score [5]: 0.062
- z-score [6]: -0.742 (inactive)
- composite z-score [7]: -0.0397
- composite z-score [8]: 0.27
- composite z-score [9]: -0.297
- composite z-score [10]: -0.0506
- composite z-score [11]: -0.225
- composite z-score [12]: -0.194
- composite z-score [13]: -0.463
- z-score [14]: 0.869 (inactive)
- composite z-score [15]: -0.481
- composite z-score [16]: -0.757
- composite z-score [17]: 0.383
- composite z-score [18]: -0.4
- composite z-score [19]: -2.27
- composite z-score [20]: -2.01

SMILES: COc1ccc(O[C@H]2C=C[C@@H](c3ccccc3)O[C@@H]2COC(=O)CCC(C)=NO[C@@H]2O[C@H](COC(C)=O)[C@@H](OC(C)=O)[C@H](OC(C)=O)[C@H]2OC(C)=O)cc1
- composite z-score [1]: 1.44
- z-score [2]: 1.2 (inactive)
- z-score [3]: 1.03 (inactive)
- z-score [4]: 0.865 (inactive)
- composite z-score [5]: 0.727
- z-score [6]: 0.271 (inactive)
- composite z-score [7]: -0.253
- composite z-score [8]: 0.749
- composite z-score [9]: 1.1
- composite z-score [10]: -0.0271
- composite z-score [11]: 0.538
- composite z-score [12]: -0.397
- composite z-score [13]: -0.374
- z-score [14]: -0.315 (inactive)
- composite z-score [15]: 0.799
- composite z-score [16]: 1.01
- composite z-score [17]: 0.609
- composite z-score [18]: 1.12
- composite z-score [19]: 0.275
- composite z-score [20]: -0.116

SMILES: COc1cccc([C@H]2Oc3ccc(OC)cc3C(=NOC[C@@H](O)COCc3ccco3)[C@@H]2O)c1
- composite z-score [1]: -1.03
- z-score [2]: -2.24 (inactive)
- z-score [3]: -1.36 (inactive)
- z-score [4]: -1.22 (inactive)
- composite z-score [5]: -1.32
- z-score [6]: 0.32 (inactive)
- composite z-score [7]: -0.103
- composite z-score [8]: -0.149
- composite z-score [9]: -1.88
- composite z-score [10]: -0.274
- composite z-score [11]: -0.12
- composite z-score [12]: -0.644
- composite z-score [13]: -0.798
- z-score [14]: -0.469 (inactive)
- composite z-score [15]: -0.0458
- composite z-score [16]: -0.754
- composite z-score [17]: -1.44
- composite z-score [18]: -1.3
- composite z-score [19]: 0.13
- composite z-score [20]: 1.29

SMILES: COC(=O)CC=C[C@@H](C)[C@@H](C=NO[C@@H](C)c1cn([C@H](CO)Cc2ccccc2)nn1)OC
- composite z-score [1]: 1.05
- z-score [2]: -2.66 (inactive)
- z-score [3]: -2.01 (inactive)
- z-score [4]: -0.773 (inactive)
- composite z-score [5]: 0.579
- z-score [6]: -0.673 (inactive)
- composite z-score [7]: -0.173
- composite z-score [8]: 0.719
- composite z-score [9]: 0.627
- composite z-score [10]: -0.114
- composite z-score [11]: 0.361
- composite z-score [12]: -0.435
- composite z-score [13]: -0.572
- z-score [14]: -0.772 (inactive)
- composite z-score [15]: 0.229
- composite z-score [16]: 0.165
- composite z-score [17]: 0.523
- composite z-score [18]: 0.31
- composite z-score [19]: 0.498
- composite z-score [20]: -0.163
